Screens as filed in PubChem.
Compounds with a hit are over-represented: about 1.9% of the library has one in this group of screens.
APP transl inh: APP translation inhibition; SH-SY5Y APP 5'UTR-luciferase reporter, luminescence; AID 1285; hit rate 0.82% among 190,000; inhibition, % at 2 µM;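 active means inhibition above a set limit, derived from the sample mean plus 3 SD, cut at about 45% in these data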
Ba/F3 V617F tox: loss of viability in JAK2V617F-driven Ba/F3 cells; Ba/F3 EpoR-JAK2V617F viability, ATP luminescence; inhibition, % at 5.6 µM; hit rate 1.1% among 220,000; AID 1446;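 active means inhibition above the campaign mean plus 3 SD over all tested compounds, cut at about 24% in these data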;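 further: cytokine-independent growth of Ba/F3 cells driven by EpoR plus mutant JAK2; 0% = DMSO-treated cells and 100% = JAK inhibitor I control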
IEC-6 tox: counter-screen for KLF5 inhibitors: cytotoxicity in IEC-6 cells; IEC-6 cytotoxicity, luminescence viability; inhibition, % at 5 µM; hit rate 0.78% among 290,000; AID 1825; in the data active means inhibition above about 22%;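 further: 0% = plate median of test compound wells and 100% = cytotoxic reference compound wells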
KLF5 inh: suppresses KLF5 promoter-driven expression; DLD-1 KLF5 promoter-luciferase reporter, luminescence; inhibition, % at 5 µM; hit rate 0.23% among 290,000; AID 1700;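 active means inhibition above a per-plate limit of that plate's mean compound inhibition plus 3 SD, cut at about 60% in these data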;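 further: 0% = DMSO wells and 100% = LY294002 at 200 µM; higher means less KLF5 promoter-driven luciferase light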
BaF3 parental: parental Ba/F3 viability inhibition as JAK2V617F counter-screen. CellTiter-Glo ATP luminescence. inhibition, % at 5.6 µM. hit rate 1.1% among 220,000;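 active means inhibition above a per-campaign cutoff, the mean inhibition of all tested compounds plus 3 SD, cut at about 27% in these data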;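 further: 0% = DMSO wells and 100% = JAK Inhibitor I control wells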
* hit, by the source's call; . = not tested or not shown.

SMILES	APP transl inh	Ba/F3 V617F tox	IEC-6 tox	KLF5 inh	BaF3 parental
COc1ccc(NC(=O)/C(=C\c2cccs2)NC(=O)c2ccco2)cc1	-19	2	-1	-22	13
CC(C(=O)Nc1cccc(S(=O)(=O)N2CCOCC2)c1)N1CCN(C/C=C/c2ccccc2)CC1 (stereo unspecified)	-2	28*	-7	-15	30*
COc1ccc(C(NC(C)=O)c2cc(Cl)c3cccnc3c2O)cc1OC (stereo unspecified)	50*	4	-4	-35	10
FC(F)(F)c1ccccc1NC(=S)N1CCCC1	.	2	2	3	-4
O=Nc1ccc(O)c2ncccc12	.	99*	19	10	103*
CCN(CC(=O)Nc1ccccc1OC)CC(=O)Nc1ccccc1-c1ccccc1	3	2	24*	17	2
Cc1ccccc1/C=C/c1cc[n+](C)cc1	10	50*	4	-5	58*
Cc1ccc(-c2cc(C(F)F)n3ncc(C(=O)N4CCCc5ccccc54)c3n2)cc1	-2	-6	-7	-2	0
CCOc1ccc(-n2c(C)cc(/C=N/NC(=O)C(N)=O)c2C)cc1	6	0	-2	-4	6
CNc1ccccc1C(C)(C)c1cc(-c2cccc(Br)c2)no1	11	62*	4	7	76*
COc1ccc(C2CC(c3cccs3)=NN2C(=O)CSc2nc3c(cnn3-c3ccccc3)c(=O)[nH]2)cc1 (stereo unspecified)	22	-4	0	-7	8
Cc1c(Cl)ccc2c(C(=O)NCCN3CCCCC3)cc(-c3ccccn3)nc12	-13	9	-5	8	10
O=C(NC(=S)N1CCN(Cc2ccccc2)CC1)c1ccco1	14	-1	0	2	3
CCCCn1c2c(c(=N)c3ccccc31)CCC2	.	71*	3	-10	61*
Cc1ccc(S(=O)(=O)Nc2ccc3nc(C)sc3c2)cc1	13	34*	5	-21	39*
CC(=O)Nc1cc[n+](C(C)C(=O)c2ccc(Br)cc2)cc1 (stereo unspecified)	-8	40*	1	-4	37*
COc1ccc(-c2nn(-c3ccccc3)cc2C(=O)NC(=S)NNC(=O)c2ccncc2)cc1	50*	5	25*	20	4
Cc1c(NC(=O)C(C)Sc2ccccc2)c(=O)n(-c2ccccc2)n1C (stereo unspecified)	58*	3	-5	-14	4
CCOC(=O)Cn1c2c(c(=N)c3c1CCC3)CCC2	6	0	-2	-5	11
Cc1ccc(-c2c[n+](CC(=O)c3ccc(Br)cc3)c3n2CCCCC3)cc1	-16	77*	3	-8	69*
CC1(C)CC(N2CCN(c3ccccc3)CC2)=CC(=[N+]2CCCC2)C1	-9	85*	14	-4	75*
CCn1cc(C(=O)NCCCN(CC(C)C)CC(C)C)c(=O)c2cc(S(=O)(=O)N(C)C3CCCCC3)ccc21	.	.	4	6	.
C/C(=N\NC(=O)c1ccc(Cl)c(S(=O)(=O)Nc2ccccc2Cl)c1)c1ccncc1	-9	4	5	21	8
CCc1cc(=O)oc2cc3occ(-c4ccc(OC)c(F)c4)c3cc12	91*	2	6	-32	8
O=C(COC(=O)c1ccccc1C(=O)c1ccc(Cl)c([N+](=O)[O-])c1)NC1CC1	48*	-2	-7	-10	-5
SMILES	APP transl inh	Ba/F3 V617F tox	IEC-6 tox	KLF5 inh	BaF3 parental
Cc1cccc(N2C(N)=NC(N)=NC23CCCCC3)c1	6	61*	-6	-4	61*
CCc1nnc(N/N=C/c2ccccc2F)n1N	10	9	102*	6	-1
C/C=C/COC(=O)c1[nH]c2c(c1C)C(=O)CC(c1ccc(N(C)C)cc1)C2 (stereo unspecified)	-18	1	4	-12	4
O=C1CCCN1CCC(=O)N1CCCC(Nc2ccc(F)c(F)c2)C1 (stereo unspecified)	.	.	1	-54	.
CCCCN(C)C(=O)Cn1cnc2sc(C)c(S(=O)(=O)N3CCN(c4ccccc4OC)CC3)c2c1=O	.	.	-5	-21	.
O=[N+]([O-])c1ccc(NCc2ccccc2)nc1	-14	32*	6	-35	75*
CCOc1ccc(/C(O)=C/C(=O)C(=O)Nc2ccc(S(=O)(=O)NC(C)=O)cc2)cc1	-1	3	-6	-19	6
O=S(=O)(NCc1ccc(F)cc1)c1ccc(-c2cnc(C3CC3)o2)cc1	.	.	5	-25	.
Cc1cccc(C)c1NC(=O)CNC(=O)C(Cc1ccccc1)NC(=O)c1ccccc1 (stereo unspecified)	.	.	-5	-21	.
Cc1cccc(C)c1NC(=O)C1CCN(S(C)(=O)=O)CC1	.	.	-4	-43	.
CC1CCCCN1C(=O)CSc1nnc(-c2cccnc2)o1 (stereo unspecified)	.	.	-5	-21	.
Cc1ccccc1S(=O)(=O)Cc1ccc(C(=O)NCCCN2CCCC(C)C2)o1 (stereo unspecified)	.	.	-5	-12	.
CCOCCCNCC(=O)Nc1ccc(S(=O)(=O)NC(C)CC)cc1 (stereo unspecified)	-9	1	4	-11	5
Cc1ccc(NC(=O)C[n+]2cc(-c3ccccc3)n3c2CCC3)cc1	.	-1	-4	0	-2
CCOc1ccc(N(C(=O)Nc2ccccc2)C2=NCCC2)cc1	-20	-3	1	-16	3
Cc1cccn2c(=O)c3cc(C(=O)NCc4ccco4)c(=N)n(CCc4ccccc4)c3nc12	.	1	-12	-16	-4
Cc1ccccc1Cn1c(C(=O)OC(C)C)cc2c1ccn2C	-2	0	10	-11	0
CC1Sc2n(c3ccccc3[n+]2C)N=C1c1ccccc1 (stereo unspecified)	19	99*	21	5	74*
CC(C)c1ccc(NC(=O)C(c2ccc3c(c2)OCO3)N2CCN(C(=O)c3ccco3)CC2)cc1 (stereo unspecified)	-14	0	1	6	8
CCOC(=O)c1[nH]c2ccc(OC)cc2c1NC(=O)c1nonc1C	46*	3	0	-21	0
Nc1c(C(=O)Nc2ccc(S(=O)(=O)N3CCCC3)cc2)sc2nc3ccc(OC(F)(F)F)cc3cc12	73*	-3	-2	12	7
COc1ccc(C2CC(C(F)(F)F)n3nc(C(=O)NCc4c(C)nn(C)c4C)c(Cl)c3N2)cc1 (stereo unspecified)	-11	36*	5	-19	44*
C(=N\Nc1nc(Nc2ccccc2)nc(Nc2ccccc2)n1)/c1cccnc1	-6	-1	29*	7	12
CC(=O)Nc1ccc(S(=O)(=O)NCc2ccncc2)cc1	-7	32*	-4	-3	37*
C/C(=N\NC(=O)C1COc2ccccc2O1)c1cc2ccccc2o1 (stereo unspecified)	5	1	6	-14	1
SMILES	APP transl inh	Ba/F3 V617F tox	IEC-6 tox	KLF5 inh	BaF3 parental
CCc1nn(CC(=O)NCCCc2ccccc2)c(=O)c2cc3cc(F)ccc3n12	.	.	-2	-23	.
N#Cc1ccccc1COc1ccc(/C=C/C(=O)O)cc1	60*	8	0	-2	5
COc1cc(C(=O)Nc2ccc3c(c2)CCN3C(C)=O)cc(OC)c1OC	81*	78*	40*	28	79*
CC(=O)C1=NN(c2ccccc2)C(c2ccc3c(c2)OCO3)N1c1ccccc1 (stereo unspecified)	-26	21	-1	-43	46*
Cc1ccc(C(=O)N/C(=C\c2ccc(-c3ccc(Br)cc3)o2)C(=O)NCCCN(C)C)cc1	0	23	4	-12	60*
O=C(N/N=C/c1ccc([N+](=O)[O-])s1)c1ccncc1	14	1	-4	-9	8
